Hits are enriched below; roughly 19% of the tested compounds scored in any of these assays.
MCF10A rerep: inducers of DNA re-replication in MCF 10A breast cells. Potency, µM (series often up to 46.1 µM), for the others: at the highest dose activity, positive = re-replication, hits mostly activators. AID 624296. 350,000 compounds, 2.9% hits. MCF 10A DNA re-replication, Hoechst nuclear intensity, 48 h; note: potency is the fitted concentration of half-maximal effect; % of control where 0% means no effect; nearly all actives have a fitted effect of over 50% in size
IL1B secr inh: blocks inflammasome-driven IL-1 beta release. 360,000 compounds, 4.7% hits. activity change, % at 57.5 µM. THP-1 LPS/ATP IL-1B secretion, AlphaLISA, 16 h; hits give low values; in the data active = activity change below about -50%; inconclusive = mostly about -30% to -49%; note: % is set by controls: 0 for no effect and ±100 for the full control effect
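THP-1 cells pretreated 1 hr with compounds (up to 57.5 uM final), then stimulated with LPS (250 ng/mL final) plus ATP (1.25 mM final); secreted IL-1B measured by AlphaLISA after 16 hr, decreased signal indicating inhibition.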
SW480 rereplic: inducers of DNA re-replication in SW480 colon cancer cells; SW480 DNA re-replication, Hoechst DNA content imaging, 48 h; Potency, µM (doses to about 46.1 µM), inactives show at the highest dose re-replication activation, actives largely listed as activators; 340,000 compounds, 1.8% hits; AID 624297; note: potency is the fitted concentration of half-maximal effect; % of control where 0% means no effect; nearly all actives have a fitted effect of over 55% in size
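Per well, 250 cells were exposed to pinned compound for 48 hr. Nuclear DNA was visualised with Hoechst (40 min, 37 C) and total object intensity recorded by fluorescence scanning.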
BCR signal inh: inhibitors of chronic active B-cell receptor signaling. ABC-DLBCL IkBa-CBG/CBR reporter, luminescence ratio, 4 h. Potency, µM (doses to about 46.1 µM), for inactives: top-dose activity change, negative = inhibition, most hits filed as inhibitors. 340,000 compounds, 0.05% hits; active = well fitted inhibition curve with a large enough effect in the signal ratio, with a control signal flat, not every such curve was filed as active; inconclusive = small, poorly fitted or top-dose-only effect, or effect the other way, or a change in a side signal; the % refers to the signal ratio;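 note: potency is the fitted concentration of half-maximal effect; plate controls were basal doxycycline-induced cells for no effect and cells given 10 µM MG132 for full effect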
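TMD8 ABC-DLBCL cells carrying doxycycline-inducible green luciferase fused to IkappaBalpha plus unfused red luciferase were exposed to compounds (up to 46 uM) for 4 hrs at 37C. Activity came from the overlap-corrected green/red luminescence ratio.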
TDP1 cell CPT: DT40-hTDP1 cell growth loss with CPT. AID 686979. chicken DT40 Tdp1-/-;hTDP1 cells + 20 nM CPT, ATP luminescence, 48 h. Potency, µM (highest dose often 46.2 µM), for the others: top-dose activity change, negative = growth inhibition, hits mostly inhibitors. 420,000 compounds, 12% hits; note: potency is the fitted concentration of half-maximal effect; % is set by controls: 0 for no effect and ±100 for the full control effect; nearly all actives have a fitted effect of over 55% in size
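Chicken DT40 Tdp1-/- cells complemented with human TDP1, 400 cells/well, exposed to compounds plus 20 nM camptothecin for at least 48 h at 37 C; viability read as ATP content by CellTiter-Glo luminescence.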
DT40 TDP1 no CPT: qHTS for Inhibitors of human tyrosyl-DNA phosphodiesterase 1 (TDP1): qHTS in cells in absence of CPT. Potency, µM (top dose mostly 46.2 µM), inactives show at the top dose activity change, negative = growth inhibition, actives largely listed as inhibitors. AID 686978, 2013. DT40 Tdp1-/- hTDP1 cells, no CPT, ATP luminescence, 48 h. 420,000 compounds, 15% hits; note: potency is the fitted concentration of half-maximal effect; % is set by controls: 0 for no effect and ±100 for the full control effect; nearly all actives have a fitted effect of over 55% in size
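A cellular qHTS used chicken DT40 cells lacking endogenous Tdp1 but carrying stably transfected human TDP1. Compounds were applied without camptothecin, and cell growth kinetics were judged by ATP-dependent luminescence after ≥48 hr.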
Starred values were filed as active, the others as inactive; ? = inconclusive; . = not tested or not shown; [ ] = remark or other dose. Unless noted, calls come from the whole dose curve; as a rule, active = well fitted curve in the direction sought with a large enough effect; inconclusive = small, poorly fitted or top-dose-only effect, or another doubt; inactive = no such curve, though single readings can be large; an effect the other way counts as inactive or inconclusive.

SMILES | MCF10A rerep | IL1B secr inh | SW480 rereplic | BCR signal inh | TDP1 cell CPT | DT40 TDP1 no CPT
CCc1nc2c(OCc3ccc(C(F)(F)F)cc3)cccn2c1N(C)C(=O)c1ccncc1 | . | 8 | . | . | 16µM* | 16µM*
CN(C)S(=O)(=O)c1ccc(Cl)c(NC(=O)CSc2nc3ccccc3c(=O)n2CCCN2CCOCC2)c1 | ? | -5 | 3% | -1% | ? | 26µM*
CC(NC(=O)CCn1ccc2cc(S(=O)(=O)N3CCCC3)ccc21)c1ccccc1 (configuration not stated) | -2% | -16 | -6% | 9% | -10% | -9%
CCOC(=O)Cc1csc(NC(=O)c2ccc(OC)c(OC)c2)n1 | 0% | 3 | -9% | ? | ? | ?
CCOC(=O)C1(Cc2ccccc2)NC(c2ccccc2F)C2C(=O)N(CC)C(=O)C21 (configuration not stated) | 10% | 15 | -1% | 10% | 23µM* | 7.3µM*
CCn1nc(C)c(CN2CCCC(CO)(Cc3cccc(Cl)c3)C2)c1C (configuration not stated) | 0% | -2 | 1% | -18% | ? | 16µM*
CCOC(=O)c1c(N2C(=O)CC(Sc3ccccc3C(=O)O)C2=O)sc2c1CCCC2 (configuration not stated) | ? | -10 | 15% | ? | 15µM* | 15µM*
O=C(CSc1nnnn1-c1ccccc1Cl)Nc1ccc2c(c1)OCCO2 | 1% | 0 | 6% | -4% | 16µM* | 21µM*
COc1cc(/C=C/C(=O)O)ccc1OS(=O)(=O)c1ccc(C)cc1 | -7% | -1 | -3% | 7% | -21% | -2%
COc1ccc(CN2CCCC(CO)(Cc3ccc(F)cc3)C2)cc1C (configuration not stated) | ? | -61* | -4% | ? | ? | ?
Cc1ccc2oc(C(=O)N(Cc3ccc(N(C)C)cc3)CC3CCCO3)c(C)c2c1 (configuration not stated) | ? | -24 | -5% | 2% | ? | 18µM*
CCc1ccccc1NC(=O)Cn1nc(C)c2nn(-c3ccc(Cl)cc3)c(C)c2c1=O | . | . | . | . | ? | 15µM*
C=CC[C@@H](CC(=O)N[C@H](CO)Cc1ccccc1)C(=O)N[C@@H](COC(=O)[C@@H](CC=C)CC(=O)OC(C)(C)C)Cc1ccccc1 | 1% | -19 | 15% | 0% | 16µM* | ?
c1ccc(-c2noc(CN3CCN(c4cnccn4)CC3)n2)cc1 | ? | 52 | ? | ? | ? | ?
Cc1cc(C)c(OCC(=O)N(Cc2ccc(N(C)C)cc2)CC2CCCO2)c(C)c1 (configuration not stated) | . | . | . | . | 16µM* | 10µM*
O=Cc1cn(-c2ccc(F)cc2)c2ccccc12 | ? | 20 | 4% | ? | -29% | ?
Cc1ccc(S(=O)(=O)N2C[C@H]3n4c(=O)ccc(=O)n4C[C@H](OC(=O)NCc4ccccc4)[C@@]3(O)C2)cc1 | . | 0 | . | . | ? | 26µM*
Cc1ccc(NC(=O)Nc2cnccn2)cc1 | 5% | -2 | 12% | 4% | -18% | 18%
COc1ccccc1OCCC(=O)OCC(=O)Nc1cc(S(=O)(=O)N(C)C)ccc1Cl | ? | -19 | ? | ? | ? | ?
Cc1cccc(N2CCN(C(=O)CSCc3c(C)noc3C)CC2)c1C | 11% | -14 | 14% | -9% | 21µM* | 7.3µM*
Cn1c(N)c(C(=O)COC(=O)c2ccccc2C(=O)c2ccc(Cl)c([N+](=O)[O-])c2)c(=O)n(C)c1=O | 12µM* | -99* | ? | ? | ? | 18µM*
COc1ccc(-c2cccc(C3CC=CC4C3C(=O)N(Cc3ccccc3)C4c3cc(C)ccc3F)c2)cc1 (configuration not stated) | . | . | . | 4% | . | .
COC(=O)c1c(NC(=O)c2ccc(S(=O)(=O)N3CC(C)OC(C)C3)cc2)sc2c1CCN(C)C2 (configuration not stated) | . | 17 | . | . | ? | ?
CCN1C(=NCc2cc(OC)c(OC)c(OC)c2)N[C@@H](c2cccc(F)c2)C(C(=O)OC)=C1C | . | . | . | 24% | . | .
COc1ccc(CCC(=O)NCC(=O)OCc2ccccc2)cc1 | 21% | 14 | -13% | 0% | -1% | 9%
SMILES | MCF10A rerep | IL1B secr inh | SW480 rereplic | BCR signal inh | TDP1 cell CPT | DT40 TDP1 no CPT
Cc1cc(S(=O)(=O)NCCCN2CCOCC2)c(Cl)cc1Cl | 28% | -5 | -6% | 1% | -16% | -16%
COc1cc(-c2cc(NC(C)=O)c3ncc(-c4ccc(F)cc4)n3c2)cc(OC)c1OC | . | . | . | . | ? | 15µM*
COc1cccc(/C=N/NC(=O)c2nnn(-c3nonc3N)c2C(C)C)c1OCc1ccc(F)cc1 | 21µM* | -70* | ? | -12% | ? | ?
O=C(CSc1nnc(-c2ccc(Br)cc2)n1C1CCCCC1)N1CCCC1 | 1% | 31 | -7% | ? | ? | 23µM*
CC(=O)c1cc(F)c(N2CCN(c3ccc([N+](=O)[O-])cc3F)CC2)cc1C | 7% | 7 | -4% | 9% | ? | -26%
Cc1ccc(-n2c([C@@H]3C[C@H]3c3ccccc3)n[nH]c2=S)cc1 | ? | 16 | ? | ? | 5% | 7%
COc1ccc(NC(=O)C(=O)NCCC2CCCCN2S(=O)(=O)c2cccs2)cc1 (configuration not stated) | 2.1µM* | -27 | 4.5µM* | -9% | 3.7µM* | 4.6µM*
CN1CCN(c2cc(-c3ccccc3Cl)ncn2)CC1 | . | . | . | . | -4% | -5%
COc1cccc(CNC(=O)c2cc3c(c(-c4cccc(-c5cccc(C#N)c5)c4)n2)[C@H](CCO)N(S(=O)C(C)(C)C)C3)c1 (some centres not stated) | . | -17 | . | . | ? | 15µM*
Cc1ccc(CCNC(=O)C2CC(c3cc(C(F)(F)F)cc(C(F)(F)F)c3)=NO2)cc1 (configuration not stated) | 8% | 0 | 2% | -3% | ? | ?
Cc1ccc(S(=O)(=O)N(C)C)cc1NC(=O)COC(=O)C1CC1 | -2% | 6 | -5% | -2% | 7% | 7%
CC(=O)Nc1cccc(Cn2cccn2)c1 | . | . | . | 2% | . | .

Screening data from PubChem.
